Data on seven compounds can be found in PubChem BioAssay (Tox21).

Assay [1] is described as follows: qHTS assay to identify small molecule agonists of the estrogen receptor alpha (ER-alpha) signaling pathway in the presence of an antagonist - cell viability counter screen (AID 1259386).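 Note: series mostly up to about 92 µM; cells exposed to compounds for 22 h at 37 °C before the viability read; nearly all actives have a fitted effect of over 30% in size.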 The procedure, abridged:
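Steps: 5-day stripped-FBS culture; seed and incubate 24hr; add ICI-182,780 (10.0nM final); pin 15-point compound titration; incubate 22hr at 37C; add CellTiter-Fluor at 21hr; read fluorescence.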
A general note: Quantitative high-throughput screening tests each substance at several concentrations.

The target in assay [2] is Progesterone receptor (Homo sapiens) (UniProt P06401). Put plainly: qHTS assay to identify small molecule agonists of the progesterone receptor (PR) signaling pathway (AID 1346784; calls by dose curve; note: nearly all actives have a fitted effect of over 30% in size). The procedure, abridged:
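Compounds were tested for PR agonism in HEK 293T cells bearing a beta-lactamase gene under UAS control. Treatment lasted 16 hr at 37C; signal came from fluorescence of a FRET substrate.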

Assay [3] shares this target. Put plainly: qHTS assay to identify small molecule antagonists of the progesterone receptor (PR) signaling pathway (AID 1346795; active = well fitted inhibition curve with a large enough effect in the signal ratio in the repeat runs, not every such curve was filed as active; the % refers to the signal ratio). The procedure, abridged: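 In HEK293T cells bearing the PR-UAS-bla reporter, compound effects on promegestone-driven (1 nM) beta-lactamase expression are assessed after 16 hr using a fluorescent FRET substrate incubated 2 hr at room temperature.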

Assay [4] in a line: qHTS assay to identify small molecule antagonists of the progesterone receptor (PR) signaling pathway - cell viability counter screen (AID 1346798). Note: series mostly up to about 92 µM; nearly all actives have a fitted effect of over 50% in size. The procedure, abridged:
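Following a 4 hr attachment, PR-UAS-bla HEK293T cells in charcoal-stripped FBS medium were exposed to compounds with R5020 for 16 hr; CellTiter-Glo was added and luminescence read after 30 min at room temperature.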

Assay [5] in a line: qHTS assay to identify small molecule agonists of the progesterone receptor (PR) signaling pathway - cell viability counter screen (AID 1346799; calls by dose curve; note: nearly all actives have a fitted effect of over 45% in size). The procedure, abridged:
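Here, 3,000 PR-UAS-bla HEK293T cells per well were treated with compounds for 16 hr after a 6 hr preincubation at 37C and 5% CO2; cell viability is the CellTiter-Glo luminescence signal.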

The nature of assay [6]: qHTS assay to identify small molecule antagonists of the TGF-beta/Smad signaling pathway - cell viability counter screen (AID 1346824). Note: nearly all actives have a fitted effect of over 50% in size. A digest of the protocol: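 Cytotoxicity counter-screen run in the same wells as the beta-lactamase Smad reporter read: CellTiter-Glo luminescence after 30 min at room temperature. HEK 293T SBE-bla cells had 5 hr compound exposure at 37 C with TGF-beta1 (0.25 ng/mL stock).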

Assay [7] in a line: qHTS assay to identify small molecule agonists of the TGF-beta/Smad signaling pathway - cell viability counter screen (AID 1346829). Note: top concentration of the series differs between compounds; nearly all actives have a fitted effect of over 45% in size. A digest of the protocol:
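Luminescence from CellTiter-Glo, read after a 30 min room-temperature incubation, gives cell viability of SBE-bla HEK 293T cells treated 5 hr with compounds at 37 C.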

A short description of assay [8]: qHTS assay to identify small molecule agonists of the TGF-beta/Smad signaling pathway (AID 1346859; active = well fitted activation curve with a large enough effect in the signal ratio in the repeat runs, not every such curve was filed as active; the % refers to the signal ratio; note: series mostly up to about 77 µM). The procedure, abridged:
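Each well held 4,000 SBE-bla HEK 293T cells incubated overnight before compound addition; 5 hr later the cleavable FRET substrate went on for 2 hr at room temperature, and fluorescence was read at two emissions.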

Assay [9] has as its target Thyrotropin-releasing hormone receptor (Homo sapiens) (UniProt P34981). Put plainly: qHTS assay to identify small molecule antagonists of the thyrotropin-releasing hormone receptor (TRHR) signaling pathway (AID 1346877; active = well fitted inhibition curve with a large enough effect in the repeat runs, not every such curve was filed as active; note: series mostly up to about 51 µM). The procedure, abridged:
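Human TRHR in HEK293 cells; inhibition of the intracellular calcium rise triggered by 1 nM TRH was followed by fluorescence over 3 min. Compounds were run at 15 concentrations, three replicates each.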

For assay [10] the target is unchanged. Put plainly: qHTS assay to identify small molecule agonists of the thyrotropin-releasing hormone receptor (TRHR) signaling pathway (AID 1346891; calls by dose curve; note: series mostly up to about 58 µM). A digest of the protocol: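 Screening of agonists relied on calcium signalling in HEK293 cells expressing human TRHR: dye loading 2 h at 37 °C preceded compound addition and a 3-min fluorescence time course.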
A short description of assay [11]: Human pregnane X receptor (PXR) small molecule agonists, qHTS cell viability counter screen (AID 1346977). Note: nearly all actives have a fitted effect of over 50% in size. The procedure, abridged:
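Tox21 qHTS format; PXR-Luc HepG2, 2,000/well, charcoal-stripped FBS 5%. Cpd exposure 24hr. Read: CellTiter-Fluor fluorescence, multiplexed with luciferase.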

The nature of assay [12]: Caspase-3/7 induction in HepG2 cells by small molecules, qHTS assay (AID 1346978). Note: nearly all actives have a fitted effect of over 15% in size. The procedure, abridged: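 Caspase-3/7 induction was measured by Caspase-Glo 3/7 luminescence (30 min, room temperature) after a 17 hr compound exposure of wild-type HepG2 cells seeded at 2,000 per well and pre-incubated 5 hr.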
Assay [13] can be described thus: Caspase-3/7 induction in CHO-K1 cells by small molecules, qHTS cell viability counter screen (AID 1346979). Note: nearly all actives have a fitted effect of over 35% in size. The procedure, abridged:
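CellTiter-Fluor viability check, qHTS format: wild-type CHO-K1, 16hr compound treatment, 1hr reagent incubation, fluorescence read.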

Assay [14] is described as follows: Caspase-3/7 induction in CHO-K1 cells by small molecules, qHTS assay (AID 1346980). Note: nearly all actives have a fitted effect of over 15% in size. A digest of the protocol: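 Luminescent Caspase-Glo 3/7 read (30min, room temperature) quantified apoptosis induction. Cells were wild-type CHO-K1, treated with compound for 17hr at 37 C and 5% CO2.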
Assay [15] is described as follows: Caspase-3/7 induction in HepG2 cells by small molecules, qHTS cell viability counter screen (AID 1346981). Note: series mostly up to about 92 µM; nearly all actives have a fitted effect of over 30% in size. A digest of the protocol:
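The parent HepG2 line is plated at 2,000 cells per well and rested 5 hr before compound pinning from DMSO stocks. Following a 16-hr treatment at 37 C, a fluorogenic live-cell substrate (CellTiter-Fluor) reports viability after 1 hr.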

Assay [16] concerns the target Nuclear receptor subfamily 1 group I member 2 (Homo sapiens) (UniProt O75469). Description: Human pregnane X receptor (PXR) small molecule agonists, qHTS assay (AID 1346982). Note: nearly all actives have a fitted effect of over 35% in size. The procedure, abridged: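 After plating in 5% charcoal-stripped FBS and a 5 hr rest, PXR-Luc HepG2 cells received compounds in DMSO. Following 24 hr at 37 C, ONE-Glo was added and light output read.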

In assay [17] the target is Cytochrome P450 2D6 (Homo sapiens) (UniProt P10635). Put plainly: Cytochrome P450 Family 2 Subfamily D Member 6 (CYP2D6) small molecule antagonists: luciferase reporter qHTS assay (AID 1671196). Note: nearly all actives have a fitted effect of over 50% in size. Note: potency is the fitted concentration of half-maximal effect. The procedure, abridged:
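Quantitative HTS of Tox21 chemicals against CYP2D6 using a luminescent proluciferin substrate. After NADPH addition, 1 h room-temperature reaction; luminescence recorded 20 min post detection reagent.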
For orientation: Reporter assays use an easily measured gene product as a stand-in for the process of interest.

A number with no mark means an inactive call. Records with an inconclusive call do not appear. Activity calls are given as the source filed them. Unless noted, calls come from the whole dose curve; as a rule, active = well fitted curve in the direction sought with a large enough effect in the repeat runs; inconclusive = weak or mixed curves; inactive = no such curve, though single readings can be large; an effect the other way counts as inactive or inconclusive.

Chain of Thyrotropin-releasing hormone receptor (Homo sapiens) (P34981 whole entry, looked up): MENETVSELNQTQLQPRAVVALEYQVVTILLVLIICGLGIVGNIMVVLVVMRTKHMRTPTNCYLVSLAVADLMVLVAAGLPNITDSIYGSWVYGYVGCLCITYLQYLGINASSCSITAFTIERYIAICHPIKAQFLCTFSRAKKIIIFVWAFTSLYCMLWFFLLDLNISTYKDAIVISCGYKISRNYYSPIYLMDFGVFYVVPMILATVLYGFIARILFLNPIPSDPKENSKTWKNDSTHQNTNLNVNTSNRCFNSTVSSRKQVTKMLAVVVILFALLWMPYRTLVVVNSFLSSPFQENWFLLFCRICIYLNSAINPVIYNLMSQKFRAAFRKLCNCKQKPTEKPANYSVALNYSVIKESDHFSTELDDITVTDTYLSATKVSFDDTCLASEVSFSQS
Chain of Cytochrome P450 2D6 (Homo sapiens) (P10635 whole entry, looked up): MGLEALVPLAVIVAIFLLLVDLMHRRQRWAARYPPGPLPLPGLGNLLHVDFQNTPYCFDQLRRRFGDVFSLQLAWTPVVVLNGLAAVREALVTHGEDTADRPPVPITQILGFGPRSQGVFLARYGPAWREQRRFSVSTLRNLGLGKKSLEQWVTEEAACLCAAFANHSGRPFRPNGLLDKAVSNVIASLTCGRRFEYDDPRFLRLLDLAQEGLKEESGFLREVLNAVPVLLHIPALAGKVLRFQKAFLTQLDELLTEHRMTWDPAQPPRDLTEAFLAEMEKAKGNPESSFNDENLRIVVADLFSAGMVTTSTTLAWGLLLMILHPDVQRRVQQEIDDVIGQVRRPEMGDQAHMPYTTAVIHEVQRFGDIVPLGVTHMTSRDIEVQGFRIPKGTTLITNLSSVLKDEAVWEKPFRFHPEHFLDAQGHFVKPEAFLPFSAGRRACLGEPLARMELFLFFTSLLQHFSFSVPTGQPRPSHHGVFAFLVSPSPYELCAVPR
Chain of Nuclear receptor subfamily 1 group I member 2 (Homo sapiens) (O75469 whole entry, looked up): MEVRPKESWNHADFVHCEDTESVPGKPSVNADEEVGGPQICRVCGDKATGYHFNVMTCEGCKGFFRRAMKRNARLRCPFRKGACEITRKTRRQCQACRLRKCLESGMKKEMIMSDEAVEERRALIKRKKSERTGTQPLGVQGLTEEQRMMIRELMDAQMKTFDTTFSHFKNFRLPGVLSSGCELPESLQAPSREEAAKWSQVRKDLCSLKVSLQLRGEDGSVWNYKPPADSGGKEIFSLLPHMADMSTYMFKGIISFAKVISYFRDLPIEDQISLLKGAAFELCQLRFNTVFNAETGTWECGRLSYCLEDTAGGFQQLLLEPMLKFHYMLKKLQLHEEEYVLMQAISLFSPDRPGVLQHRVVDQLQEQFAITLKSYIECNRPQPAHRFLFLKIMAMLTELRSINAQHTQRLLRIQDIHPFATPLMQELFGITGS
Chain of Progesterone receptor (Homo sapiens) (P06401 whole entry, looked up): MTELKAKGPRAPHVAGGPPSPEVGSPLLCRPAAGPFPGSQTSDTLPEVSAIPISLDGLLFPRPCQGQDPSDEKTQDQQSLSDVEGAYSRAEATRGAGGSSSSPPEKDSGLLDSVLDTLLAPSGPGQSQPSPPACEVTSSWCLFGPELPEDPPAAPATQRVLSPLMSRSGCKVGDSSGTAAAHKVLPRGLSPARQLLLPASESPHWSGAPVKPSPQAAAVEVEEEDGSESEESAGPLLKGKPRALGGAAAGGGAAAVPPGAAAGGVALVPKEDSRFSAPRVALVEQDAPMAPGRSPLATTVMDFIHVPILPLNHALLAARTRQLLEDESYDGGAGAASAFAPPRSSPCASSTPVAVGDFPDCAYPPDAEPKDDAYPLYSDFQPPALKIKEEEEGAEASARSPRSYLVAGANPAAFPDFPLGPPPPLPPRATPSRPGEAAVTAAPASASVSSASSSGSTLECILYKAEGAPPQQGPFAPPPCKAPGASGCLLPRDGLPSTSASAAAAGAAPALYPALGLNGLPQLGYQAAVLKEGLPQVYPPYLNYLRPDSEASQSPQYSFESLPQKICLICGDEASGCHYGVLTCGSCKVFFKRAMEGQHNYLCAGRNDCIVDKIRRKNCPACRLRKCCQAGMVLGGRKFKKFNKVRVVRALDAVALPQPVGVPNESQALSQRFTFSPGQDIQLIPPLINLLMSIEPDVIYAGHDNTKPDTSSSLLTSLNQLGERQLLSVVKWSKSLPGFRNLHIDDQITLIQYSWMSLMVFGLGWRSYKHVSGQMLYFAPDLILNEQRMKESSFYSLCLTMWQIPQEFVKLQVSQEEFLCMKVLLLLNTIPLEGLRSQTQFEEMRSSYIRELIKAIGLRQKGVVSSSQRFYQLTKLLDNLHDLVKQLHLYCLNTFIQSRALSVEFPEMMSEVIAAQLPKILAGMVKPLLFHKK

For the compound `CC(C)CCOC(=O)/C=C/c1ccccc1`, the Potency result in assay [1], in [2], in [3], in assay [4], in assay [5] and in assay [6] was “inactive” throughout. Also, the Potency entry in assay [7], in [8], in assay [9], in assay [11], in [12] and in assay [13] was “inactive” throughout. The Potency result in assay [14], in assay [15], in [16] and in assay [17] was “inactive” in each case. Moreover, in [10], the outcome was inactive.

Consider `Cc1c(C)c2c(c(C)c1O)CC[C@@](C)(CCC[C@H](C)CCC[C@H](C)CCCC(C)C)O2`, for which the Potency entry in assay [1], in [2], in assay [3], in assay [4], in assay [5] and in assay [6] was “inactive” each time. Further, the Potency result in assay [7], in [8], in assay [9], in [11], in [12] and in assay [13] was “inactive” in each case. For the same compound, the Potency result in assay [14], in assay [15], in [16] and in [17] was “inactive” in each case. In addition, the result in assay [10] was inactive.

For the compound `COc1ccc(NC(=O)CC(C)=O)cc1`, the Potency result in [1], in assay [2], in assay [3], in [4], in assay [5] and in [6] was “inactive” each time. The Potency result in [7], in [8], in [9], in assay [11], in assay [12] and in assay [13] was “inactive” each time. For the same compound, the Potency entry in assay [14], in assay [15], in assay [16] and in assay [17] was “inactive” throughout. The outcome in assay [10] was inactive.

As to `OC1CCCc2ccccc21` (stereo not drawn), the Potency result in [1], in [2], in [3], in [4], in assay [5] and in assay [6] was “inactive” in each case. Also, the Potency result in [7], in [8], in assay [9], in assay [11], in assay [12] and in [13] was “inactive” throughout. Moreover, the Potency entry in assay [14], in assay [15], in assay [16] and in assay [17] was “inactive” each time. For the same compound, the result in assay [10] was inactive.

For the compound `COc1cccc(OC)c1C(=O)O`, the Potency entry in [1], in [2], in [3], in [4], in assay [5] and in [6] was “inactive” each time. The Potency result in assay [7], in [8], in assay [9], in assay [11], in [12] and in assay [13] was “inactive” in each case. The Potency result in assay [15], in assay [16] and in [17] was “inactive” each time. In addition, the compound was classed as inactive in [10].

On to `CC[N+](CC)(CC)CCOC(=O)C(C1CCCC1)C1CCCC1`, for which the Potency result in [1], in assay [2], in [3], in [4], in assay [5] and in assay [6] was “inactive” throughout. Moreover, the Potency entry in [7], in [8], in assay [9], in assay [11], in [12] and in assay [13] was “inactive” each time. Further, the Potency entry in [14], in assay [15] and in assay [16] was “inactive” in each case. The compound was called inactive in assay [10]. Besides, the Potency in [17] is 1950 nM (active).

As for `Clc1sc(Cl)c(Cl)c1Cl`, the Potency result in [1], in [2], in [3], in assay [4], in [5] and in assay [6] was “inactive” each time. The Potency entry in assay [7], in assay [8], in assay [9], in [11], in assay [12] and in assay [13] was “inactive” each time. The Potency entry in assay [14], in assay [15], in assay [16] and in [17] was “inactive” in each case. For the same compound, the call in assay [10] was inactive.
